Measured potencies and affinities stand elsewhere. Unmarked numbers belong to inactive results. How the calls were made is not given here.
Test: HeLa cell cytotoxicity, dose response, cytotoxicity control, 24 h, plate reader, powder samples, set 3 (AID 651864)
Settings: HeLa viability, CellTiter-Glo ATP luminescence; series mostly up to 80 µM; activity change, negative = cytotoxicity: at the top concentration

Compound | activity change, negative = cytotoxicity
CC(C)(C)OC(=O)N1CC(NC(=O)Cc2ccc(-c3ccccc3)cc2)C1 | 10.6%
CC(C)NC(=O)Cc1ccc(-c2ccccc2)cc1 | 3.84%
COc1ccc(CC(=O)NC2CCCC2)cc1 | 2.25%
CCCn1nnnc1NCc1ccccc1Cl | -9.87%
O=C(Cc1ccccc1Cl)NC1CCCC1 | -0.086%
Cc1ccccc1CC(=O)NC1CCCC1 | 1.63%
O=C(Cc1ccc(-c2ccccc2)cc1)NC1CC1 | 3.37%
O=C(Cc1ccc(-c2ccccc2)cc1)NC1CCOCC1 | 1.16%
O=C(Cc1cccc(OC(F)(F)F)c1)NC1CCCC1 | 2.97%
Cc1ccc(Cn2nnnc2NCc2ccc(N3CCCC3)cc2)cc1 | 17.3%
